Laboratory results from the supplement of paper PMC10849652.
The full data set covers some 8,800 targets. This sample favours those with a hit. About 0.5% of all pairs of compound and target were hits.

compound: CC(C)(O)CC(=O)NCCn1ccc2ncnc(Nc3ccc(Oc4cccc(C(F)(F)F)c4)c(Cl)c3)c21; experiment: log2 fold change, soluble protein after heating vs DMSO (PISA); higher = thermal stabilisation; K562 lysate, 10 uM; active = over 0.2 and 3.5 SD of the protein, either way, in both replicates (recomputed)
How it was run: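 Dounce homogenisation of K562 pellets in PBS pH 7.4 with 1 mM MgCl2 produced a crude extract, used at 1 mg/mL protein. Exposure to 10 μM compound lasted 30 min, and aliquots were then heated for 3 min across 48°C-58°C, pooled and brought to 0.5% NP-40 at 4°C. The supernatant after 21,000xg for 90 min was quantified by TMTpro 16plex LC-MS/MS with channel sums equalised. Duplicate values are given as log-two fold change in thermal stability relative to solvent controls.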

UniProt Q9Y2V7, sequence (Q9Y2V7 whole entry, looked up): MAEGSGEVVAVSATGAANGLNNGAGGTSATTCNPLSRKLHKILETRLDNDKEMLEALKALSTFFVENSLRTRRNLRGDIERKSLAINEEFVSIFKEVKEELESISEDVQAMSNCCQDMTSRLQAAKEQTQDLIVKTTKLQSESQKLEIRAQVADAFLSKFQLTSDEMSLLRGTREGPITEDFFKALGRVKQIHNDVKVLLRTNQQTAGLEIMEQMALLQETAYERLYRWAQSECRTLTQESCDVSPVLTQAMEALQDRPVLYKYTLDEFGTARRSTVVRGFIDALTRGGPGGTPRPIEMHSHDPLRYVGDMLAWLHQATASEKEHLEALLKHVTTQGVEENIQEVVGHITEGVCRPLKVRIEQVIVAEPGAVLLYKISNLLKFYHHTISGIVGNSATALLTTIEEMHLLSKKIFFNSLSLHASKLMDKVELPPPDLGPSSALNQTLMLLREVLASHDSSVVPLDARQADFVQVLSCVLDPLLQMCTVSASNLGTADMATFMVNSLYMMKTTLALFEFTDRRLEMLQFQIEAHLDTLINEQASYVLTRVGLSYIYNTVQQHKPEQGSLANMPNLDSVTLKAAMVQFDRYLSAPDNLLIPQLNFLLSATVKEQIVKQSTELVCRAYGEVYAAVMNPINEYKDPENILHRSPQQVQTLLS
UniProt P06732, sequence (P06732 whole entry, looked up): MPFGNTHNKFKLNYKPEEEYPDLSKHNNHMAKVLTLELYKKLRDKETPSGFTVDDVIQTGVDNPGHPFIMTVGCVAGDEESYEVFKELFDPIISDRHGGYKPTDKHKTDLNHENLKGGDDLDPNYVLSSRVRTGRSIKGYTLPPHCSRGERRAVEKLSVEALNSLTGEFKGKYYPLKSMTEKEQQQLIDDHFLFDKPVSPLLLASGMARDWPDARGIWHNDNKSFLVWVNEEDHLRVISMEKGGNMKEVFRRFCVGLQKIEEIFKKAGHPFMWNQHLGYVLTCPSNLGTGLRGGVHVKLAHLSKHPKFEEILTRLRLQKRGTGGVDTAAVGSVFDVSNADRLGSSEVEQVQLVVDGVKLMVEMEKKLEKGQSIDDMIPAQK
UniProt Q14746, sequence (Q14746 whole entry, looked up): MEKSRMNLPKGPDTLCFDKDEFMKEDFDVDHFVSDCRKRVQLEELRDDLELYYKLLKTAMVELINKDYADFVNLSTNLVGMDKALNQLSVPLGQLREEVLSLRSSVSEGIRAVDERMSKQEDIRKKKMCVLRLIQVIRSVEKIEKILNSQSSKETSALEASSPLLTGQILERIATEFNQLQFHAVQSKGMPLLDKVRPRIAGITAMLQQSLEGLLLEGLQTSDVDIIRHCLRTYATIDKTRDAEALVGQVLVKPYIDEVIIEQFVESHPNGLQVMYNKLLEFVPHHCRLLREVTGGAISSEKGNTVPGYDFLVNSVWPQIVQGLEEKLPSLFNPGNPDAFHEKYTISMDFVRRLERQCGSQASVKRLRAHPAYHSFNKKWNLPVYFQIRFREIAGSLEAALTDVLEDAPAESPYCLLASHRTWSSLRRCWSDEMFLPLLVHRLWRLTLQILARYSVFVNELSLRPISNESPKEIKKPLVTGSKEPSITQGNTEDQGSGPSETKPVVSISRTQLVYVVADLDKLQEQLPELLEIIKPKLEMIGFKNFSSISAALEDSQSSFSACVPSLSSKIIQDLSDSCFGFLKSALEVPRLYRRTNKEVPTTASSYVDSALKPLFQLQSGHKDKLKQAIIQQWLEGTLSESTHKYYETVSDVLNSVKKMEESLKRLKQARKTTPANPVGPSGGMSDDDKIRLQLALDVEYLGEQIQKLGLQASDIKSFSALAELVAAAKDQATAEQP
UniProt O75208, sequence (O75208 whole entry, looked up): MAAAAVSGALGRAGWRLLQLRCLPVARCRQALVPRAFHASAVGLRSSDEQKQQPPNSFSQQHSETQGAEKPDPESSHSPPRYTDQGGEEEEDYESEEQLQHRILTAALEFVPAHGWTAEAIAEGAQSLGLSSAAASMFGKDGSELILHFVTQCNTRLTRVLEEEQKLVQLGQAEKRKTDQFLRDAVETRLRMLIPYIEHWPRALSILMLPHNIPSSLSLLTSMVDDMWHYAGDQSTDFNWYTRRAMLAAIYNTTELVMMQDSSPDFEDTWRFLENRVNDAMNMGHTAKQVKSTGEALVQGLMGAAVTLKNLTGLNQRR
UniProt Q9P0U4, sequence (Q9P0U4 whole entry, looked up): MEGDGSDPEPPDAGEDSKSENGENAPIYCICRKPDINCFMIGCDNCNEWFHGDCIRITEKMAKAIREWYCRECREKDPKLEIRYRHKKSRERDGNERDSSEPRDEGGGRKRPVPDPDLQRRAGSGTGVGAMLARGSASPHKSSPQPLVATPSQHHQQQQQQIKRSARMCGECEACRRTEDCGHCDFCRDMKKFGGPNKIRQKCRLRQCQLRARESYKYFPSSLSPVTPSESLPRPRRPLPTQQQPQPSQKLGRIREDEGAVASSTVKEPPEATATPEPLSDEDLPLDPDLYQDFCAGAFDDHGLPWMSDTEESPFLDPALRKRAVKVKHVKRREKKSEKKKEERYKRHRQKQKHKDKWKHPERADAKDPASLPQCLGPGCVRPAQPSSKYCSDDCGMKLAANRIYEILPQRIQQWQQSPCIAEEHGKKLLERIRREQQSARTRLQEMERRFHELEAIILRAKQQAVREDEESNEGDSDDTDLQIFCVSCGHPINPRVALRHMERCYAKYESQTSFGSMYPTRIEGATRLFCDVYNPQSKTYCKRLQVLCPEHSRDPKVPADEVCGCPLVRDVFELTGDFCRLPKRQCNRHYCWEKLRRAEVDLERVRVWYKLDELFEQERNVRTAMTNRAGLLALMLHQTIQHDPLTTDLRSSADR
UniProt Q9NZN8, sequence (Q9NZN8 whole entry, looked up): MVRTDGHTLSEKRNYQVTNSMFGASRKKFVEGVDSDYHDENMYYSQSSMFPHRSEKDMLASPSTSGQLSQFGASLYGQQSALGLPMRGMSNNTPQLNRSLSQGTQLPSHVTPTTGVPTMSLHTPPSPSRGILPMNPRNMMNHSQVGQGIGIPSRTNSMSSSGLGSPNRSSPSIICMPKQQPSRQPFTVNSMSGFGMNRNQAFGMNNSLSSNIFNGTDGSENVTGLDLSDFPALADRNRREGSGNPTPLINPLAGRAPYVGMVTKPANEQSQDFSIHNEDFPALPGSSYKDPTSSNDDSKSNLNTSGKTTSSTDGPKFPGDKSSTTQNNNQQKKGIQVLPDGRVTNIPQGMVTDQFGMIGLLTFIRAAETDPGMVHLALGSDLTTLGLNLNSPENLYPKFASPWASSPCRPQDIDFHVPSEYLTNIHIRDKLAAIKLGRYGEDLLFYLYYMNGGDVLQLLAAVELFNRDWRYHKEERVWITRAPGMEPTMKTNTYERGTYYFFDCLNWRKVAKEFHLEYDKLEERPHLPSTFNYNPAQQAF
UniProt Q9UP83, sequence (Q9UP83 whole entry, looked up): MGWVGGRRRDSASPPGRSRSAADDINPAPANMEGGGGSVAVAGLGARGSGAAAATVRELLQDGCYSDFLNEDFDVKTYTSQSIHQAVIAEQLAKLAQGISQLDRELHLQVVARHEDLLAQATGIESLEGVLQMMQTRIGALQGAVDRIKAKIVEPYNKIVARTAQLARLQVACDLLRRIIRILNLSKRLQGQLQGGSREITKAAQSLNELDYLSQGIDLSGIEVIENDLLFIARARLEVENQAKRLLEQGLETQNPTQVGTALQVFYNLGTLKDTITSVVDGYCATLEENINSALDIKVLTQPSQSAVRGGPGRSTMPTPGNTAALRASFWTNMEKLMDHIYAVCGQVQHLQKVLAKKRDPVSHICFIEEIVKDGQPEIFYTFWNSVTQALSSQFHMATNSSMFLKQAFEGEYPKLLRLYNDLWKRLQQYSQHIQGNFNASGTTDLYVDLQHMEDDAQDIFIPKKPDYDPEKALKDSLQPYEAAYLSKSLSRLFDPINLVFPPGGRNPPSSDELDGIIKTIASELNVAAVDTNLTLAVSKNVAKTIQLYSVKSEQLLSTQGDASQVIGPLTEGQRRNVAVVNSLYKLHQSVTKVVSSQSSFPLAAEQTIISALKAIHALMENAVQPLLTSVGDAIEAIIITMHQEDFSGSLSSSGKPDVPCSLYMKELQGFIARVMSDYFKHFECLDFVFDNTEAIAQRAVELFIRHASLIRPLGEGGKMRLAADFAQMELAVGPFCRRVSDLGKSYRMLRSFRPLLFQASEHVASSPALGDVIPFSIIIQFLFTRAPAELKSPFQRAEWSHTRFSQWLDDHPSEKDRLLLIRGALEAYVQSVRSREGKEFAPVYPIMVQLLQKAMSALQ
UniProt Q9H4E7, sequence (Q9H4E7 whole entry, looked up): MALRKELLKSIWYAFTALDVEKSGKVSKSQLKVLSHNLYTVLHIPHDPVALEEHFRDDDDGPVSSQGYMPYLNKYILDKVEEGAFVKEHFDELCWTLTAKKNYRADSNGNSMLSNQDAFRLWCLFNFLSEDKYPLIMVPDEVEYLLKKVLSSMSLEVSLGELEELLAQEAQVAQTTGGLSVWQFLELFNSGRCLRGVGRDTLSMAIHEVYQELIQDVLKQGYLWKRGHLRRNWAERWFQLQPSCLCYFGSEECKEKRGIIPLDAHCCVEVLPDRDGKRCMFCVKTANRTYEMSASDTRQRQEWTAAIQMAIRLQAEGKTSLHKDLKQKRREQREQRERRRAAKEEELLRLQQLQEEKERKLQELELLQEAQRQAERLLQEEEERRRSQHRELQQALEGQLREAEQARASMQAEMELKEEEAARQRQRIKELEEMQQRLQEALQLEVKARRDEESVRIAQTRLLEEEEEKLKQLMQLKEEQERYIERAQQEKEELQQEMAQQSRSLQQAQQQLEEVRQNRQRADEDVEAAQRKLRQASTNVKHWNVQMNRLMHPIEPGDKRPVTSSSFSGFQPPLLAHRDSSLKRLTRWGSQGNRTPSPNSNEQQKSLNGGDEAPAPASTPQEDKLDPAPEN
UniProt Q99766, sequence (Q99766 whole entry, looked up): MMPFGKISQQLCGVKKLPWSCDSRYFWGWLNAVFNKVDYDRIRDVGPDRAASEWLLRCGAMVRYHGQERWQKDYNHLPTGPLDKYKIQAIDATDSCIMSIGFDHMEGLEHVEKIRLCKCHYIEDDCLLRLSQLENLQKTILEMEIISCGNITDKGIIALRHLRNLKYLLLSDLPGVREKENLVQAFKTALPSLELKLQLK

log2 fold change, inactive:
CKM (UniProt P06732) -0.076
CMIP (UniProt Q8IY22) 0.004
COG6 (UniProt Q9Y2V7) -0.059
DGCR8 (UniProt Q8WYQ5) -0.014
COPZ1 isoform 4 (UniProt P61923) 0.013
DENND6A (UniProt Q8IWF6) -0.047
CKAP5 (UniProt Q14008) -0.012
CNOT2 (UniProt Q9NZN8) -0.013
COL6A5 (UniProt A8TX70) -0.141
DCP1A (UniProt Q9NPI6) -0.042
COG2 (UniProt Q14746) -0.017
DEF6 (UniProt Q9H4E7) -0.014
CSDE1 isoform 4 (UniProt O75534) 0.03
CNOT6L (UniProt Q96LI5) -0.06
DHRS11 (UniProt Q6UWP2) -0.014
DNAJC1 (UniProt Q96KC8) -0.048
DOCK7 (UniProt Q96N67) -0.054
CTNND1 isoform 3 (UniProt O60716) -0.028
CHUK (UniProt O15111) 0.071
COG5 isoform 2 (UniProt Q9UP83) -0.027
CSTB (UniProt P04080) -0.065
CHORDC1 (UniProt Q9UHD1) -0.001
CSTF2 (UniProt P33240) -0.033
CIP2A (UniProt Q8TCG1) -0.046
DOCK8 (UniProt Q8NF50) 0.047
COQ9 (UniProt O75208) -0.008
CKS1B (UniProt P61024) -0.034
CXXC1 isoform 2 (UniProt Q9P0U4) -0.089
CXorf38 (UniProt Q8TB03) -0.007
DDX54 isoform 2 (UniProt Q8TDD1) 0.023
CSNK2A1 (UniProt P68400) -0.028
DMAC2L (UniProt Q99766) -0.017
DCP2 (UniProt Q8IU60) 0.003
CYP51A1 (UniProt Q16850) 0.101
CMPK2 (UniProt Q5EBM0) 0.012
